According to the supplement of paper PMC10849652:
About 7,900 targets were measured; listed, in parts, are those with a hit and a random draw of the rest. About 0.6% of all pairs of compound and target were hits. Unmarked numbers belong to inactive results.

Legend:
Assay in all cases: log2 fold change, soluble protein after heating vs DMSO (PISA); higher = thermal stabilisation; K562 cells, 10 uM, 30 min; active = over 0.2 and 3.5 SD of the protein, either way, in both replicates (recomputed)
[1] = compound: CC1=C(C=C(C=C1)NC(=O)C2=CC(=CC=C2)C(C)(C)C#N)NC3=CC4=C(C=C3)N=CN(C4=O)C
Outline: (§1)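 Thermal stability values are relative to control samples and come from duplicates. They are expressed as log2 fold changes. For measurement, K562 cells (2×10^6 cells/mL) received 10 μM compound for 30 min, and aliquots were heated for 3 min over 48°C-58°C, pooled, and extracted at 4°C in PBS with 0.5% NP-40. Soluble protein, the supernatant after 21,000xg for 90 min, was quantified by TMTpro 16plex LC-MS/MS with equalised channel sums.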

[2] = compound: CC1=C(C=C(C=C1)NC(=O)C2=CC(=CC=C2)N(C)C)NC(=O)C3=CC=C(C=C3)O
Outline: as §1

[3] = compound: CC1=CC=C(C=C1)SC2=C3C=C(SC3=CN=C2)C(=O)N
Outline: as §1

[4] = compound: CC1=NC(=CC=C1)C2=C(N=C(N2)C(C)(C)C)C3=CC4=NC=CN=C4C=C3
Outline: as §1

[5] = compound: CCCS(=O)(=O)Nc1ccc(F)c(C(=O)c2c[nH]c3ncc(-c4ccc(Cl)cc4)cc23)c1F [vemurafenib]
Outline: as §1

[6] = compound: CCCS(=O)(=O)Nc1ccc(F)c(C(=O)c2c[nH]c3ncc(Cl)cc23)c1F
Outline: as §1

[7] = compound: CCCc1cc(C)[nH]c(=O)c1CNC(=O)c1cc(-c2ccnc(N3CCN(C)CC3)c2)cc2c1cnn2C(C)C
Outline: as §1

[8] = compound: CCN(CC)Cc1ccc2cc(COC(=O)Nc3ccc(C(=O)NO)cc3)ccc2c1 [givinostat]
Outline: as §1

[9] = compound: CCN(CCCOc1ccc2c(Nc3cc(CC(=O)Nc4cccc(F)c4)[nH]n3)ncnc2c1)CCOP(=O)(O)O [barasertib]
Outline: as §1

[10] = compound: CC[C@@H]1C(=O)N(C)c2cnc(Nc3ccc(C(=O)NC4CCN(C)CC4)cc3OC)nc2N1C1CCCC1
Outline: as §1

[11] = compound: CC[C@@H]1C(=O)N(C)c2cnc(Nc3ccc(C(=O)N[C@H]4CC[C@H](N5CCN(CC6CC6)CC5)CC4)cc3OC)nc2N1C(C)C [volasertib]
Outline: as §1

[12] = compound: CC[C@H](C)N1C=C(C2=C(C=C(C=C21)C3=CN=C(C=C3)N4CCNCC4)C(=O)NCC5=C(C=C(NC5=O)C)C)C
Outline: as §1

[13] = compound: CCn1c(C(=O)N(C2CC2)C2CC2)cc2c3c(ncn3C)c(Nc3cc(C)n(C)n3)nc21
Outline: as §1

[14] = compound: CCn1cc(-c2ccnc3[nH]c(-c4cccc(CN(C)C)c4)cc23)c(-c2ccc(NC(=O)N(C)C)cc2)n1
Outline: as §1

[15] = compound: CN(C)CC(=O)Nc1ccc2[nH]c(=O)c3ccccc3c2c1
Outline: as §1

[16] = compound: CN(CCOC1=CC=C(C=C1)C[C@H]2C(=O)NC(=O)S2)C3=CC=CC=N3 (racemic) [rosiglitazone]
Outline: as §1

[17] = compound: CN1C2=C(C3=C1C(=O)N(N=C3)CC4=CC(=CC=C4)N)SC(=C2)S(=O)C
Outline: as §1

[18] = compound: CN1CCC(CNc2ccc3ncc(-c4cccc(OC(F)(F)F)c4)n3n2)CC1
Outline: as §1

[19] = compound: CCCCN(Cc1ccc(C(=O)NO)cc1)C(=O)Nc1ccccc1 [Nexturastat A]
Outline: as §1

[20] = compound: CC[C@H](C)[C@@H](C(=O)N[C@@H]([C@@H](C)O)C(=O)N[C@@H](CC(C)C)C(=O)[C@]1(CO1)C)NC(=O)[C@H]([C@@H](C)CC)N(C)C(=O)C [epoxomicin]
Outline: as §1

Chain of UniProt P78382 (P78382 whole entry, looked up): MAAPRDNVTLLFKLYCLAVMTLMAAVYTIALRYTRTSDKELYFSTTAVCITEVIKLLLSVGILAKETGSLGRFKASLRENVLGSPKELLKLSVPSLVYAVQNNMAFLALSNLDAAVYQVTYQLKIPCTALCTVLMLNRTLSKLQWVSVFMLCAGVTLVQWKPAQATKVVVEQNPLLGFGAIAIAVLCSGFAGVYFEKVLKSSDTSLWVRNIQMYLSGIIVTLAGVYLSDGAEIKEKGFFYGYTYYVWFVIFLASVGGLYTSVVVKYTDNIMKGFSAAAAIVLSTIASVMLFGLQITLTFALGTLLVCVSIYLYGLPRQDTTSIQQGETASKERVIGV
Chain of UniProt P53597 (P53597 whole entry, looked up): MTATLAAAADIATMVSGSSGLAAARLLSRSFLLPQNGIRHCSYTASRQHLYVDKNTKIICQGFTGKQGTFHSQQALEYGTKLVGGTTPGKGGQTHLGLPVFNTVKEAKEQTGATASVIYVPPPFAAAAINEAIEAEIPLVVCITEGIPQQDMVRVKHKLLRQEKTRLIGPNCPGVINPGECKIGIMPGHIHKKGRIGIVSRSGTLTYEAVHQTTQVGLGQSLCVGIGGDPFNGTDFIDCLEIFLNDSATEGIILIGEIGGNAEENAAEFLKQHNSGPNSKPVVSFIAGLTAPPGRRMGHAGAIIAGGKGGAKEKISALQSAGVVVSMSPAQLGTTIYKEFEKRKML
Chain of UniProt Q96BZ9 (Q96BZ9 whole entry, looked up): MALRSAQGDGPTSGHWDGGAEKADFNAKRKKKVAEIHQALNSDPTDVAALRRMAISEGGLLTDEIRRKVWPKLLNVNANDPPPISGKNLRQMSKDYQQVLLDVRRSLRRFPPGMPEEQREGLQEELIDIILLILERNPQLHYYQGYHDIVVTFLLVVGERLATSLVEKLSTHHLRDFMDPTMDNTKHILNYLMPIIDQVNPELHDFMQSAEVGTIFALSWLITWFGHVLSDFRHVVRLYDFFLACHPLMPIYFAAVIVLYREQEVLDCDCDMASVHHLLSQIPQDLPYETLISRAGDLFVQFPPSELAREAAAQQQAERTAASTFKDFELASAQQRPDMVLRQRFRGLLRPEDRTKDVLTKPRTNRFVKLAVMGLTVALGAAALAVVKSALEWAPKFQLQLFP
Chain of UniProt Q9NS93 (Q9NS93 whole entry, looked up): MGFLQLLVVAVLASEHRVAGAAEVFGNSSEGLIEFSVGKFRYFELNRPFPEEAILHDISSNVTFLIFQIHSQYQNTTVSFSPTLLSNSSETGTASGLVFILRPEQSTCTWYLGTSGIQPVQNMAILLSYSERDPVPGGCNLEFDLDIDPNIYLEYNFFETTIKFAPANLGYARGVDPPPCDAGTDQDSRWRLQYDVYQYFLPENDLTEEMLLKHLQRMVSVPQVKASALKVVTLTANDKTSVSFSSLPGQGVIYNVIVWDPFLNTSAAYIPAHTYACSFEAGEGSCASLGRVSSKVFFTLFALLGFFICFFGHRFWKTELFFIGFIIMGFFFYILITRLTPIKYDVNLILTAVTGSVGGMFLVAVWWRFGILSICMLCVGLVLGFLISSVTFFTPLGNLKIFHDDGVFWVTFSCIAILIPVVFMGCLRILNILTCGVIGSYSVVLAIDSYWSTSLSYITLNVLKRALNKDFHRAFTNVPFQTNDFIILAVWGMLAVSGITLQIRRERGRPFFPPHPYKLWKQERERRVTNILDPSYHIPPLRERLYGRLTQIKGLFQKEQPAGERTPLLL
Chain of UniProt Q9NVC3 (Q9NVC3 whole entry, looked up): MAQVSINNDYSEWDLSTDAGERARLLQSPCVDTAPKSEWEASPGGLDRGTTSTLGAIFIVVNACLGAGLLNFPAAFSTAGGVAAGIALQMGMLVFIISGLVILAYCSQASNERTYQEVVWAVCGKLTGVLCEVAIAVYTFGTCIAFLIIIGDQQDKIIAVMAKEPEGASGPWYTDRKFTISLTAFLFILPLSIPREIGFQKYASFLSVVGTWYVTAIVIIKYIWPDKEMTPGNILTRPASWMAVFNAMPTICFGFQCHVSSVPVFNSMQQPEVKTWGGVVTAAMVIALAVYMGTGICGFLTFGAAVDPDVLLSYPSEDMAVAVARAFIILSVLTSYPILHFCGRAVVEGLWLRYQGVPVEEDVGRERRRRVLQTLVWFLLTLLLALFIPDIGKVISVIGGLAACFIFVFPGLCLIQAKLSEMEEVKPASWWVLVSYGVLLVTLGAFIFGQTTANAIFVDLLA
Chain of UniProt P51532 (P51532 whole entry, looked up): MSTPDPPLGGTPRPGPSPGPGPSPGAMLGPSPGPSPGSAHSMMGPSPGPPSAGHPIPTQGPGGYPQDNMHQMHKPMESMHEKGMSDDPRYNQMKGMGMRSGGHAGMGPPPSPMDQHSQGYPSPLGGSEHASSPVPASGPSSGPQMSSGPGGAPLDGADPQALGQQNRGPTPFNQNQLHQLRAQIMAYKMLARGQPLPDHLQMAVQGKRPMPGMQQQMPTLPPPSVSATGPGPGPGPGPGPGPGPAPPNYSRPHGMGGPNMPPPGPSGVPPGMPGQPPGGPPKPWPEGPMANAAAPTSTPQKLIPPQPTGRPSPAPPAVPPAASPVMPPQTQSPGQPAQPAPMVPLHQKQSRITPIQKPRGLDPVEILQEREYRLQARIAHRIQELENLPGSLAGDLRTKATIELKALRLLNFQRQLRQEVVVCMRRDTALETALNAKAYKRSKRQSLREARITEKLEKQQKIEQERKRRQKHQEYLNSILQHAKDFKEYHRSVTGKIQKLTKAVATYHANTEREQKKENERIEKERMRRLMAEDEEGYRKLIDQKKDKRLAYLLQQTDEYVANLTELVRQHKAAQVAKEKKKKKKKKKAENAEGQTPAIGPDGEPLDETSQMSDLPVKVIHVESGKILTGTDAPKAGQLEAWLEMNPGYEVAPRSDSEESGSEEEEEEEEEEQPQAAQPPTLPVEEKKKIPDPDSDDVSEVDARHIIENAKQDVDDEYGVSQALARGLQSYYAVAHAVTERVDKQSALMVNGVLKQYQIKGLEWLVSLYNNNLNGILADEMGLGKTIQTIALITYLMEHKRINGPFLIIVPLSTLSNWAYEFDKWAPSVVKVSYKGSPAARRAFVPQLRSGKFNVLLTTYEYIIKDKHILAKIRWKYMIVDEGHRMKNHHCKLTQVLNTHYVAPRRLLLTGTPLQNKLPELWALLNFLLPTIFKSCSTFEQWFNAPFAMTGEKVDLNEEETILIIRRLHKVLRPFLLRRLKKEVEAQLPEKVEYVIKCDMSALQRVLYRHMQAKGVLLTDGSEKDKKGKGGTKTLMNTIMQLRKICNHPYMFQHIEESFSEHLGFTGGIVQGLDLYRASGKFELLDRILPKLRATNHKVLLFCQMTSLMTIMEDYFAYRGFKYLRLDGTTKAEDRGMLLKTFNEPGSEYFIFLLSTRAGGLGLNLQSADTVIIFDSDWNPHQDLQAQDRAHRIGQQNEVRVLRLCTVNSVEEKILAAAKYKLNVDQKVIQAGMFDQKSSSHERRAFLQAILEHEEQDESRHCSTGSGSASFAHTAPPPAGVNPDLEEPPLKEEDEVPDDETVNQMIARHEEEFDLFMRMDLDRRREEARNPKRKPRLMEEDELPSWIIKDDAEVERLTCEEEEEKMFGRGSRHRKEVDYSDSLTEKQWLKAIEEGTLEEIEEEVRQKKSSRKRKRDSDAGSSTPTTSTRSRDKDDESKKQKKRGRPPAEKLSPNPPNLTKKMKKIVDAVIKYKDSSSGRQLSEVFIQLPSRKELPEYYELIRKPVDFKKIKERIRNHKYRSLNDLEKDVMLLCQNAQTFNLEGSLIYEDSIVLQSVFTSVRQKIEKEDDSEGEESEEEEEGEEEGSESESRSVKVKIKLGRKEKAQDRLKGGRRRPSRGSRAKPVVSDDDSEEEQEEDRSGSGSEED
Chain of UniProt Q9Y5J6 (Q9Y5J6 whole entry, looked up): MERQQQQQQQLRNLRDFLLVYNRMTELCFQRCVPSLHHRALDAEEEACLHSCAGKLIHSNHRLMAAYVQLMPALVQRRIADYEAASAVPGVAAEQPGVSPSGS
Chain of UniProt Q9BSF4 (Q9BSF4 whole entry, looked up): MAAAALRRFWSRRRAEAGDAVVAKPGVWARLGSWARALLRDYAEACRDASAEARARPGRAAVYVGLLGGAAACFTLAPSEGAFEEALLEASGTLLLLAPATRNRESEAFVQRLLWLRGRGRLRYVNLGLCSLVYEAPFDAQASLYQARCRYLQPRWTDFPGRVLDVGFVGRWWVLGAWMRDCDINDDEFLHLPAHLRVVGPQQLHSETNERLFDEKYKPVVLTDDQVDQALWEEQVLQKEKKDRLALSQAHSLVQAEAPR
Chain of UniProt Q8N1S5 (Q8N1S5 whole entry, looked up): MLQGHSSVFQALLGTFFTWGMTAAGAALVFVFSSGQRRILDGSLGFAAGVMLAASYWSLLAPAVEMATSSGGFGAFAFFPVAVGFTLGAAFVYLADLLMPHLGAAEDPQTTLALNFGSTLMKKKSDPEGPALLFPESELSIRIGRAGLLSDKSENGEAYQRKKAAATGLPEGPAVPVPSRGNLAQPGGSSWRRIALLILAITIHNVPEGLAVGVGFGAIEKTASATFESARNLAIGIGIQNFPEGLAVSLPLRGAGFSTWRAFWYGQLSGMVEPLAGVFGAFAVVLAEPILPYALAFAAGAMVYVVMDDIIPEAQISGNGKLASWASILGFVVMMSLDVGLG
Chain of UniProt Q969X1 (Q969X1 whole entry, looked up): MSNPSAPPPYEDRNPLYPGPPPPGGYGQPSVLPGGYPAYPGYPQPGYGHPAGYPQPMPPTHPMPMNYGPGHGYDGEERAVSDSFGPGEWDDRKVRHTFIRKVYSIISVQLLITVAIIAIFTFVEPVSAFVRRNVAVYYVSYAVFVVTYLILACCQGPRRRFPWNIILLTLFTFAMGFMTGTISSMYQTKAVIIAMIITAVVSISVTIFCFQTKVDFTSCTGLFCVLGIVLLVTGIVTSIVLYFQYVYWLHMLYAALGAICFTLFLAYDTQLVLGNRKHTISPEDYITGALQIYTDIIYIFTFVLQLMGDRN

Target	log2 fold change [1]	log2 fold change [2]	log2 fold change [3]	log2 fold change [4]	log2 fold change [5]	log2 fold change [6]	log2 fold change [7]	log2 fold change [8]	log2 fold change [9]	log2 fold change [10]	log2 fold change [11]	log2 fold change [12]	log2 fold change [13]	log2 fold change [14]	log2 fold change [15]	log2 fold change [16]	log2 fold change [17]	log2 fold change [18]	log2 fold change [19]	log2 fold change [20]
SLC39A11 (UniProt Q8N1S5)	0.046	0.372	-0.057	0.045	0.055	-0.026	-0.009	0.074	-0.002	0.102	0.071	0.007	0	-0.136	-0.062	-0.007	-0.021	0.15		
SPECC1 (UniProt Q5M775)	-0.028	-0.015	0.094	-0.063	-0.094	-0.06	-0.102	0.035	0.062	0.109	0.052	-0.013	0.037	0.004	-0.111	0.023	0.07	-0.012	-0.08	-0.101
SLC38A7 (UniProt Q9NVC3)	0.092	0.009	0	0.094	0.042	0.012	-0.002	0.008	-0.012	-0.283	-0.054	-0.023	-0.018	0.109	-0.123	0.036		-0.589	-0.04	0.078
SUN1 isoform 9 (UniProt O94901)	-0.164	0.047	0.029	0.04	-0.21	-0.005	0.037	0.078		0.13	0.018	-0.065	0.027	0.135	0.002		0.037	-0.111	0.11	-0.021
TK1 (UniProt K7ERV3)	-0.185	-0.055	-0.273		-0.077	-0.009	-0.149		0.088		0.055	-0.163		-0.014	0.084	0.035	-0.024	0.005	-0.178	0.007
TM7SF3 (UniProt Q9NS93)	-0.033	-0.054	0.005	0.017		-0.019	-0.027	0.06	0.045	-0.136	-0.178	-0.074	-0.006			-0.022	0.025			
TBC1D20 isoform 3 (UniProt Q96BZ9)	-0.048	0.04	0.128	0.037	0.083	0.166	-0.14	0.076	0.034	0.273	-0.153	0.07	-0.111	0.028	0.04	-0.03		0.046	0	0.068
SLC27A1 (UniProt Q6PCB7)	-0.186	0.036	-0.046	0.12	-0.109	-0.008	-0.01	0.049	0.043		-0.639 (active)	0.022	-0.008		0.008	-0.01	-0.072		-0.061	-0.021
TIMM10B (UniProt Q9Y5J6)	-0.053	-0.075	0.018		0.073	-0.077	-0.057	0.061	0.067	0.033	-0.011	-0.064	0.115	-0.033	-0.12	-0.041	0.063	0.131	-0.05	0.274
TANGO6 (UniProt Q9C0B7)	0.069	-0.006	0.039	0.031		0.068	-0.052	0.131	0.048	0.276	-0.375 (active)	0.052	-0.165			0.037	0.006		-0.051	0.035
TIMM29 (UniProt Q9BSF4)	-0.007	-0.015	-0.023	-0.102	-0.031	0.033	0	0.014	0.004	0.044	-0.071	0.019	0.027	-0.035	0	-0.016	-0.103	0.062	-0.037	-0.013
TENT5C (UniProt Q5VWP2)	-0.011	0.037	-0.019	0.088	0.097	0.005	-0.137	0.014	0.01	-0.073	-0.038	0.005	0.085	0.009	0.031	0.033	-0.066	-0.082		
SMARCA4 (UniProt P51532)	0.039	-0.111	-0.296	-0.028	-0.261	-0.556	-0.084	0.159	0.137	0.019	0.121		-0.245	0.119	-0.191	0.065	0.177	-0.046	0.351	0
SRFBP1 (UniProt Q8NEF9)	0.008	-0.019	-0.127	-0.025		-0.012	-0.012	-0.061	-0.045	0.208	0.157	-0.094	-0.088	0.049		0.078	0.117	0.277	0.111	-0.047
SSBP4 (UniProt Q9BWG4)	0.056	-0.017	-0.133	0.003		0.021	-0.036	-0.042	0.053	0	-0.056	-0.036	-0.116	-0.009		0.162	-0.238	0.036		
TMBIM1 (UniProt Q969X1)	0.113	-0.055	0.09		-0.132	0.185	-0.134	0.004	-0.057	0.086	0.002	-0.014	0.034	0.044	0.029	-0.013	-0.035	-0.03	-0.02	-0.033
SUCLG1 (UniProt P53597)	-0.02	-0.008	-0.001	0.025	0.009	0	-0.006	-0.102	0.019	0.008	-0.044	0.063	-0.013	-0.012	-0.027	0.037	-0.041	-0.097	-0.032	0.031
SLC35A1 (UniProt P78382)	-0.027	0	-0.045	0.06	0.382 (active)	0	-0.07	-0.024	-0.05	0.148	0.118	-0.034	-0.002		-0.056	-0.013	-0.191		-0.037	0.018
